From ChEMBL document CHEMBL3433997, “St. Jude Leishmania screening dataset” (2016)

Columns and labels:
Type in all cases: functional
[1] = target: Solute carrier family 2, facilitated glucose transporter member 1 (Homo sapiens) (UniProt P11166); experiment: ST_JUDE_LEISH: Cytotoxicity at 2uM final concentration against transgenic Leishmania Mexicana promastigotes LmGLUT1 that are glucose transport deficient and complemented with the human glucose transporter GLUT1. Activity is measured by DNA content using SYBR green in vitro
[2] = target: Hexose transporter 1 (Plasmodium falciparum) (UniProt O97467); experiment: ST_JUDE_LEISH: Cytotoxicity at 2uM final concentration against transgenic Leishmania Mexicana promastigotes LmPfHT that are glucose transport deficient and complemented with the Plasmodium falciparum hexose transporter. Activity is measured by DNA content using SYBR green in vitro
[3] = target: Glucose transporter (Leishmania mexicana) (UniProt O61059); experiment: ST_JUDE_LEISH: Cytotoxicity at 2uM final concentration against transgenic Leishmania Mexicana promastigotes LmGT2 that are glucose transport deficient and complemented with the L. Mexicana glucose transporter 2. Activity is measured by DNA content using SYBR green in vitro

Sequence of Solute carrier family 2, facilitated glucose transporter member 1 (Homo sapiens) (P11166 whole entry): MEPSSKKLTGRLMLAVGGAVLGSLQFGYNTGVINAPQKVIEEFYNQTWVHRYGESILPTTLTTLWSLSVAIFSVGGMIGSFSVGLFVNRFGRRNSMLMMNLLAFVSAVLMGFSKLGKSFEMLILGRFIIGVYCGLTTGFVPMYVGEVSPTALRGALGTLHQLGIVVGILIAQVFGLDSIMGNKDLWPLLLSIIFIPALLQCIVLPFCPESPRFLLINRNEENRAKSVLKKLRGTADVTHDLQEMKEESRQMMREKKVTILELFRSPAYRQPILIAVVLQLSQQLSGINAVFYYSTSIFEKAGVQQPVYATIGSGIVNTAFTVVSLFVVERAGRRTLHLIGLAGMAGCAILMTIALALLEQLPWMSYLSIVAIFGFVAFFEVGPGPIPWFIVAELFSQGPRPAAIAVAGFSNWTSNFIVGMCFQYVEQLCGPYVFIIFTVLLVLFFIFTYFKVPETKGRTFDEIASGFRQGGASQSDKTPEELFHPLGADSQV

SMILES | inhibition [1] [%] | inhibition [2] [%] | inhibition [3] [%]
N#CCCN1CCN(Cc2ccc(-c3cccc(-c4nc5cc(F)ccc5[nH]4)c3)cc2)CC1 | 2.61 | 2.18 | 3.17
Cc1nc(C)c(-c2ccc(Oc3ccc(OC(F)(F)F)cc3)cc2)c(OC(=O)c2ccccc2)c1Cl | 2.27 | 3.78 | 2.37
Cc1cccc2nc(-c3ccc(-c4ccc(NC(=O)C(C)CN5CCN(C)CC5)cc4)s3)[nH]c12 (stereo not given) | 3.39 | 3.1 | 2.29
CCOc1ccc2nc3cc(NC(=O)c4ccco4)ccc3c(N)c2c1 | 3.66 | 3.27 | 2.78
NC1=NC(c2ccccc2)(c2ccccc2)C(=O)N1Cc1ccc(-c2ccncc2)cc1 | 8.4 | 6.36 | 6.42
CN1CCN(CCCNc2ncc3c(-c4ccc(NC(=O)Nc5cc(C(F)(F)F)ccc5F)c(F)c4)nn(C)c3n2)CC1 | -0.98 | -3.33 | 7.86
CN(C)CCNC(=O)[C@H](CC1CCCCC1)NC(=O)c1ccc(O)c(-c2ccc(Cl)c(Cl)c2)c1 | 4 | 2.85 | 1.78
FC(F)(F)c1ccc2[nH]c(-c3ccc(-c4cccc(CNCCc5cccnc5)c4)s3)nc2c1 | 3.04 | 2.04 | 4.6
O=C(NC1CCCCC1)C(c1cccs1)N(CCc1ccccc1)C(=O)c1ccco1 (stereo not given) | 1.57 | 1.89 | 0.46
O=C(CCC1CCCC1)N(Cc1ccc(-c2ccc(CNCCc3ccccc3)cc2)cc1)C1CCCNC1 (stereo not given) | -0.19 | 1.6 | 0.14
CCCCCCNCc1c(O)ccc2c(CNCCCCCC)c(O)ccc12 | -0.62 | -0.78 | 0.36
COc1ccc(Cl)cc1N1CCN(CCCNC(=O)c2ccc(-c3nc4cc(Cl)c(F)cc4[nH]3)c(F)c2)CC1 | 6.94 | 2.24 | 4.99
Cc1cc(C)c(NC(=O)NC2CCN(CCCCCNC(=O)/C=C/c3ccc(Cl)c(Cl)c3)C2)c(C)c1 (stereo not given) | 2.03 | 2.36 | 2.29
CC(C)(C)c1ccc2[nH]c(-c3ccc(/C=C/C(=O)NCc4ccc(Cl)c(Cl)c4)cc3)nc2c1 | 6 | 6.31 | 1.89
Cc1cc2nc(-c3ccc(C(=O)NC4CCN(Cc5ccccc5)CC4)cc3)[nH]c2cc1C | 14.1 | 12.9 | 10.7
N#Cc1cccc(C(O)CN(Cc2ccccc2)Cc2ccccc2)c1 (stereo not given) | 1.37 | 1.53 | 2.04
Cc1ccc(-c2cncc(-c3cc(NC4CCN(Cc5ccccc5)CC4)nc(-c4ccccc4)n3)c2)cc1 | 2.11 | 2.36 | 1.96
NCCNc1ccc([N+](=O)[O-])cc1C(=O)Nc1cccc(C(F)(F)F)c1 | 3.02 | 3.19 | 3.98
COc1ccc(CN2CCC2=O)c(OC)c1 | 4.12 | 3.17 | 3.38
Cc1ccc(CNC(=O)[C@H](Cc2ccccc2)Nc2ccnc(NCC3CCCCC3)n2)cc1 | 7.85 | 4.83 | 3.01
Cc1ccccc1C1CCN(C2CCC(NC(=O)c3ccc(-c4cccs4)s3)CC2)CC1 (stereo not given) | 2.14 | 1.24 | 1.93
Cc1cc(N[C@@H](CC(C)C)C(=O)Nc2ccccc2)nc(NCC2CCCCC2)n1 | 10.2 | 9.8 | 5.12
COc1ccc(NC2=C(c3ccccc3)C(=O)c3ccccc32)cn1 | 7.83 | 4.66 | 3.49
NC1CCN(Cc2cccc(-c3ccc(-c4nc5ccccc5[nH]4)cc3)c2)C1 (stereo not given) | -1.1 | 2.18 | 1.99

SMILES | inhibition [1] [%] | inhibition [2] [%] | inhibition [3] [%]
CC(=O)N[C@H](C(=O)Nc1ccc(-c2ccc(-c3nc4cc(C(F)(F)F)ccc4[nH]3)cc2)cc1)C(C)C | 4.54 | 3.08 | 0.17
COc1cc(/C=C/C(=O)NC2CCC(N3CCC(c4ccccc4C)CC3)CC2)cc(OC)c1 (stereo not given) | -0.75 | -0.16 | 0.77
COc1ccccc1CCNc1nc(C)cc(N[C@@H](CC(C)C)C(=O)NCc2cccs2)n1 | 6.71 | 5.41 | 4.04
Cc1nc(Nc2ccc(C)c(Cl)c2)c2c(C)noc2n1 | 5.28 | 4.91 | 4.71
c1ccc(Oc2ccc(Nc3ccnc4cc(-c5ccc(CN6CCCCC6)o5)ccc34)cc2)nc1 | -2.19 | -1.27 | 0.73
Cc1nc2nc(N)nc(N)c2c(C)c1Cc1ccccc1Cl | 9.22 | 12.6 | 7.89
CCNC(=O)CCc1cccc(Br)c1 | -1.73 | -1.52 | -1.62
COc1cc2nc(-c3ccccc3)nc(N3CCN(CC(=O)N4CCCC4)CC3)c2cc1OC | 3.46 | 1.22 | 4.86
CC(C)Oc1ccc(N2CCN(CCCCNC(=O)c3ccc(NC(=O)c4ccc(Cl)cc4)cc3)CC2)c(OC(C)C)c1 | 1.62 | 2.05 | 1.44
CCCC(=O)Nc1ccc(OCCCN(Cc2ccccc2OC(F)(F)F)c2ccc(C#N)c(C(F)(F)F)c2)cc1 | 3.69 | 9.22 | 5.47
CC(C)CCNC(=O)c1cnc2c(O)cccc2c1Nc1cccc(NC(=O)c2ccc(F)cc2)c1 | 4.52 | 7.98 | 0.01
COc1ccccc1CCNc1nc(C)cc(N[C@@H](Cc2ccccc2)C(=O)NCCOc2ccccc2)n1 | 1.72 | 1.1 | -2.09
Cc1nc(C)c(-c2ccc(Oc3ccc(OC(F)(F)F)cc3)cc2)c(OC(=O)c2ccc(CN(C)C)cc2)c1Cl | 10.9 | 8.12 | 8.96
COc1ccccc1CCNc1nc(C)cc(N[C@@H](CC(C)C)C(=O)Nc2ccccc2)n1 | 4.84 | 6.02 | -0.58
C=CCc1cc(Cc2cnc(N)nc2N)cc(CCC)c1O | -0.63 | -0.27 | -0.78
COc1ccc(CNC(=O)Nc2cc3cc(-c4ccc(CN(C)C)cc4)ccc3n3c(C)nnc23)cc1 | 4.84 | 2.93 | 3.32
CCN(CC)/C(=N/C(=N)NCc1ccc(Cl)cc1)NCCCCCCN/C(=N\C(=N)NCc1ccc(Cl)cc1)N(CC)CC | 9.05 | 8.96 | 8.12
Fc1ccc2[nH]c(-c3ccc(-c4ccc(CN5CCCCC5)cc4)s3)nc2c1 | 5.07 | 4.14 | 1.79
Cc1cc(C)nc(-n2[nH]c(C)c(Cc3ccc(C(C)(C)C)cc3)c2=O)n1 | 4.87 | 5.45 | 2.9
Cc1cc(-c2cnc(N)c(-c3ccc(N4CCN(C)CC4)cc3)c2)cc(C)c1O | 3.43 | 0.67 | 2.45
CCC(C)CC(=O)Nc1ccc(OC)c(S(=O)(=O)N[C@@H]2CCN(C#N)C2)c1 (stereo not given in full) | -0.28 | -0.4 | -0.94
CSc1ccc2ccccc2c1CCNCCCCNCCc1c(SC)ccc2ccccc12 | 68.9 | 96.1 | 81.6
O=C(/C=C/c1ccc(Cl)c(Cl)c1)NCCCCCN1CCN(C(=O)Nc2ccc(OC(F)F)cc2)CC1 | 2.15 | 1.76 | -2.1
FC(F)(F)c1ccc2[nH]c(-c3ccc(-c4ccc(CNCc5cnn(-c6ccccc6)n5)cc4)s3)nc2c1 | 2.88 | 1.1 | 2.24

SMILES | inhibition [1] [%] | inhibition [2] [%] | inhibition [3] [%]
COc1cc(CCCOc2c(N)nc(N)nc2N)cc(OC)c1OC | 4.82 | 3.75 | 3.79
CCOC(=O)c1ccc2[nH]c(-c3ccc(C(=O)NCc4ccc(C(C)(C)C)cc4)cc3)nc2c1 | 4.63 | 2.27 | 1.02
CCN(CCS(C)(=O)=O)Cc1ccc(-c2ccc3ncnc(Nc4ccc(OCc5cccc(F)c5)c(Cl)c4)c3c2)o1 | 2.48 | 0.54 | -0.09
Cc1ccc(CN2CCCN(Cc3cccc(NC(=O)c4cc5ccccc5s4)c3)CC2)cc1C | 0.56 | 0.71 | -0.17
O=C(Cn1c(CCc2cccc(F)c2F)cc(=O)c2ccccc21)N(CCN1CCCCC1)Cc1ccc(-c2ccc(C(F)(F)F)cc2)cc1 | 6.77 | 5.08 | 3.76
Cc1ccc(CNC(=O)[C@H](CCCN)Nc2cc(C)nc(NCC3CCCCC3)n2)cc1 | 1.46 | 1.17 | 0.32
O=C(/C=C/c1ccc(Cl)c(Cl)c1)NCCCCCN1CCCC(CCCNC(=O)Nc2ccc(C(F)(F)F)cc2)C1 (stereo not given) | 11.3 | 9.28 | 5.82
COc1ccc(CNCc2cccc(-c3ccc(-c4nc5cccc(C)c5[nH]4)cc3)c2)cc1 | 14 | 9.73 | 7.5
CCCN1CCN(c2cc(NCC)c3c4c(onc24)-c2ccccc2C3=O)CC1 | 7.98 | 8.22 | 6.9
N#Cc1nc2ccc(OCCN(Cc3ccccc3C(F)(F)F)c3ccc(C#N)c(C(F)(F)F)c3)cc2s1 | 9.32 | 6.39 | 8.4
Cc1nnc2c(NC(=O)/C=C/c3ccc(OC(F)(F)F)cc3)cc3cc(Cl)ccc3n12 | 0.28 | 0.28 | 0.55
COc1ccc(C=NN=c2cc(C)[nH]c3ccccc23)c2ccccc12 | 8.8 | 6.92 | 2.26
COc1cccc(CNC[C@@H](O)[C@H](Cc2ccccc2)NC(=O)c2cc3c4c(c2)c(C(C)C)cn4CCS(=O)(=O)N3C)c1 | 8.36 | 8.07 | 8.04
O=C(NC1CCN(CCN2CCC(c3cn(CCO)c4ccccc34)CC2)CC1)c1ccc(-c2ccc(C(F)(F)F)cc2)cc1 | -1.51 | 3.18 | 0.94
Cc1ccc(C(=O)Nc2ccc(F)c(F)c2F)cc1S(=O)(=O)N1CCCCC1 | 4.08 | 3.47 | 0.7
COc1ccc(-c2cccc(NC(=O)c3ccc(Cl)cc3)c2)cc1CNC(C)C | 3.8 | 2.1 | -1.5
CC1(C)CNCc2cc(NC(=O)/C=C/c3ccc(Cl)cc3)ccc21 | 0.41 | -2.52 | 2.38
CN1CCC(NCc2ccc(-c3cccc(-c4nc5ccccc5[nH]4)c3)cc2)CC1 | 1.67 | 2.05 | 1.64
O=C(Nc1ccc(F)cc1)NC1CCN(c2ccnc3cc(Cl)ccc23)C1 (stereo not given) | -0.37 | -1.17 | -1.87
NC(=O)c1cccc(C(=O)Nc2cccc(-c3ccc(-c4nc5cc(C(F)(F)F)ccc5[nH]4)cc3)c2)c1 | 0.31 | 4.83 | 2.53
CCOC(=O)CNCC(=O)c1ccc(OCc2ccccc2)cc1 | 1.94 | 0.64 | 2.44
COc1ccc([N+](=O)[O-])cc1N(Cc1ccccc1-c1ccccc1)S(=O)(=O)c1ccc(C(F)(F)F)cc1 | 3.87 | 5.68 | 2.13
